# The whole screen tested about 1,400 compounds, of which fewer than 10 were called active. These entries were drawn from the full list. Unmarked numbers belong to inactive results.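 The calls were made as follows: active = fluorescence-lowering compounds whose fitted half-maximal concentration is at or below ten times the highest valid dose tested; inconclusive = flat curve at 30 to 70% inhibition, or poor fit; inactive = the rest.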
# Molecular target: Histone deacetylase 3 (Homo sapiens) (UniProt O15379)
# Sequence (O15379 whole entry, looked up): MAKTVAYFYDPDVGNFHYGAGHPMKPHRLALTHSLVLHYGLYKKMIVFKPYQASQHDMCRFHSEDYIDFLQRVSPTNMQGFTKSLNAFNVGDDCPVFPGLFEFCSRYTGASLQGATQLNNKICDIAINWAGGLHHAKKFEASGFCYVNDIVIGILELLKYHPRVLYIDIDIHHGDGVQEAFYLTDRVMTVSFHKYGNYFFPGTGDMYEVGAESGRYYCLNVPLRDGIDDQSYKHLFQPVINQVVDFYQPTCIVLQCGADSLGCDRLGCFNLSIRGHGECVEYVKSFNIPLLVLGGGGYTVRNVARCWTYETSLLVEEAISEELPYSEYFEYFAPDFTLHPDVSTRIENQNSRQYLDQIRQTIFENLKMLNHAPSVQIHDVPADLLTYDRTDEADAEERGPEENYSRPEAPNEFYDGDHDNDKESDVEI
# Test: HDAC3 deacetylase inhibitors, dose response, counter-screen for JMJD2C/GASC1 demethylase inhibitor project, biochemical, fluorescence, cherry-picked samples (AID 485318);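 also: enzyme preincubated with compound before substrate and trypsin were added; 0% = neutral control wells and -100% = SAHA positive control wells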
# Details: recombinant HDAC3, fluorogenic peptide/trypsin coupled; series mostly up to 12 µM; activity change, negative = inhibition: at the top concentration
row,Structure (SMILES),"activity change, negative = inhibition"
1,C[C@H]1CN(CCc2ccccc2)C(=O)[C@@H]1CC(=O)NCc1ccccc1,-0.42%
2,COc1ccc(NC(=S)NNC(=O)c2ccc(S(=O)(=O)N3CCOCC3)cc2)cc1,0.24%
3,CN(c1ccc(OCC(=O)N2CCCCC2)cc1)S(=O)(=O)c1cccs1,-0.149%
4,Nc1c(Cl)ncnc1NCc1cccnc1,0.296%
5,CCC(C)C(NC(=O)OC(C)(C)C)C(=O)NC(C(=O)N1CCCC1C(N)=O)C(C)CC (centres undefined),0.796%
6,COc1cc(OC)cc(C(=O)Nc2ccc(-n3cnnn3)c(C)c2)c1,-0.279%
7,N#CCCn1c(SCC(=O)N2CCN(S(=O)(=O)c3ccccc3)CC2)nc2ccccc21,0.508%
8,CCOC(=O)Nc1cc(C)c(Cl)cc1OC,1.18%
9,Cc1onc(-c2ccccc2)c1C(=O)Nc1c(C)n(C)n(-c2ccccc2)c1=O,0.51%
10,CS(=O)(=O)N(CC(=O)Nc1ccccc1C(=O)NCCc1ccccc1)c1ccc2c(c1)OCCO2,0.133%
11,CCOC(=O)c1[nH]c(C)c(/C(O)=C2\C(=O)C(=O)N(CCCN(CC)CC)C2c2cccnc2)c1C (centres undefined),0.131%
12,COc1ccc(CCNC(=O)N2c3ccccc3Sc3ccccc32)cc1,1.25%
13,CCC(=O)Nc1ccc(NC(=O)CSc2nnnn2C(C)C)cc1,0.553%
14,C[C@@H]1CCCCCCCCC(=O)OCCN(C(=O)OC(C)(C)C)[C@H](C)CCCCCCCCC(=O)OCCN(C(=O)OC(C)(C)C)[C@H](C)CCCCCCCCC(=O)OCCN1C(=O)OC(C)(C)C,0.233%
15,Cc1ccc(S(=O)(=O)Nc2ccc3c(c2)CC(=O)N([C@H](C)CO)C[C@@H](C)[C@H](CN(C)S(=O)(=O)c2ccccc2)O3)cc1,1.04%
16,CCOc1ccc(CN(C)CC(=O)Nc2cc(C)c(C)cc2[N+](=O)[O-])cc1,-0.108%
17,COc1ccccc1OCCOCCn1cnc2ccccc2c1=O,-0.761%
18,O=[N+]([O-])c1cc(/C=N/Nc2nc3ccccc3[nH]2)c(O)cc1O,0.0861%
19,CC(=O)C[C@@H](O)CC(=O)[C@H]1OC(=O)[C@H](C)CCCCc2ccccc21,-0.548%
20,CC[C@]12c3[nH]c4ccccc4c3CCN1C(=O)C(CC(=O)NCCCOC)C[C@@H]2C(=O)N1CCN(C(=O)c2ccco2)CC1 (some centres undefined),0.706%
21,CCOCCc1nnc(NC(=O)c2ccc(OC)c(OC)c2)s1,-1.23%
22,O=C1CCCc2c1nc(-c1ccccc1)n2O,0.0393%
23,COC(=O)[C@]1(Cc2ccccc2)N[C@H](CN(C)S(=O)(=O)c2ccc(F)cc2)[C@@H]2C(=O)N(Cc3ccccc3)C(=O)[C@@H]21,0.164%
24,COc1ccc(C2CC(c3cccs3)=NN2S(=O)(=O)c2ccc(C)cc2)cc1 (centres undefined),0.501%
25,COc1ccc(/C=C/C(=O)NC(=S)NNC(=O)Cc2cccs2)cc1OC,-0.579%

row,Structure (SMILES),"activity change, negative = inhibition"
1,Cc1ccc(N2CC(C(=O)Nc3ccc(N(C)C)cc3)CC2=O)cc1C (centres undefined),0.359%
2,COc1ccc(NN=Nc2nc3c([nH]2)c(=O)n(C)c(=O)n3C)cc1,0.508%
3,O=C(Cc1sc(-c2ccccc2)nc1-c1ccccc1)Nc1ccccc1,-0.152%
4,CCc1ccc(NC(=O)CSc2nnc(CNC(=O)c3c(F)cccc3Cl)o2)cc1,0.0315%
5,O=C1CC2(CCN(C(=O)c3ccccc3Cl)CC2)Oc2ccccc21,0.607%
6,C[C@H]1CN([C@@H](C)CO)C(=O)Cc2cc(NS(=O)(=O)c3cccs3)ccc2O[C@H]1CN(C)S(=O)(=O)c1cn(C)cn1,-0.706%
7,CC(=O)Nc1ccc2c(c1)C(C)(C)C(C)N2C (centres undefined),-1.19%
8,O=C(O)c1ccnc(C(=O)O)c1,-0.152%
9,COc1ccc(NC(=O)Nc2cccc3c2O[C@H](CN(C)C(=O)NC(C)C)[C@@H](C)CN([C@H](C)CO)C3=O)cc1,-0.142%
10,COc1ccc(NC(=S)NCCCn2ccnc2)cc1,-0.13%
11,CCOc1ccc(N=Cc2c(O)n(-c3cccc(C)n3)c(=O)c3ccccc23)cc1,0.766%
12,Cc1cccc(C)c1N1C(=O)c2cccc([N+](=O)[O-])c2C1=O,-0.27%
13,CCOC(=O)C1CCN(S(=O)(=O)c2cccc(-c3cn4cc(Cl)ccc4n3)c2)CC1,0.424%
14,CC(=O)c1c(C(C)=O)c(C)n(NC(=O)c2ccncc2)c1C,0.563%
15,CN1CCN(c2nc3ccccn3c(=O)c2/C=C(\C#N)S(=O)(=O)c2ccc(Cl)cc2)CC1,1.17%
16,O=C1CC(N2CCC(O)(c3ccc(Cl)cc3)CC2)C(=O)N1Cc1ccc(N2CCCC2=O)cc1 (centres undefined),0.431%
17,CS(=O)(=O)c1ccccc1-c1nnc(NC(=O)c2ccc3ncsc3c2)o1,-1.47%
18,CN(C(=O)c1ccc(NC(=O)Cc2ccc(NC(=O)C3CCN(C(=O)C4CCC4)CC3)cc2)cc1)C1CC1,0.986%
19,CCS(=O)(=O)N1CCN(c2ccc([N+](=O)[O-])c(N3CCOCC3)c2)CC1,-0.0167%
20,O=C(CCN1C(=O)/C(=C/c2ccc(F)cc2)SC1=S)N[C@@H](CO)Cc1ccccc1,-0.0269%
21,c1ccc(-c2ccccc2OCCN2CCCC2)cc1,-0.955%
22,CSc1nc(N)nc2c1ncn2CC(=O)N[C@H](CO)Cc1c[nH]c2ccccc12,-0.258%
23,CCc1nn2c(N3CCOCC3)cc(C)nc2c1-c1ccc(F)cc1,0.143%
24,CSc1nc(N)nc2c1ncn2CC(=O)NCCNc1ccc([N+](=O)[O-])cn1,-0.105%
25,CC1=C(C(=O)OC(C)C)C(c2ccccc2)NC(=S)N1C (centres undefined),-0.136%

row,Structure (SMILES),"activity change, negative = inhibition"
1,COc1ccccc1N1CCN(c2nc3c(C)cccn3c(=O)c2C=O)CC1,0.107%
2,O=c1c2ccccc2nc2c3ccccc3c(NCc3ccco3)nn12,0.625%
3,O=C(NCC(c1ccco1)N1CCN(c2ccc(F)cc2)CC1)OCc1ccccc1 (centres undefined),0.174%
4,CC(C)(C)NC(=O)CSc1nc2cccnc2n1C1CCCCC1,0.349%
5,C/C(=N\Nc1nc(C(=O)O)cs1)c1ccccc1,-0.586%
6,CN1CCN(Cc2c(C#N)c3ccccc3n2C)CC1,-0.48%
7,CN(C)CCCNC1=CC(=O)OC12CCCCC2,-0.144%
8,Nn1cc(-c2ccccc2)nc1SCC(=O)N1CCN(S(=O)(=O)c2ccc3ccccc3c2)CC1,-0.203%
9,CCN(CC)C(=O)C1c2ccccc2Oc2ccccc21,-0.357%
10,CCCn1nnnc1SCC(=O)NCc1ccc2c(c1)OCO2,0.24%
11,Cc1noc(C)c1COc1ccc(C(=O)OC(C)C(=O)Nc2ccc(N3CCOCC3)cc2)cc1 (centres undefined),0.0949%
12,CCNC(=O)c1ccc2c(c1)S(=O)(=O)c1ccccc1C2=O,0.35%
13,Cc1ccccc1N=C1N=C(N)c2ccccc21,1.05%
14,COc1cccc(C(c2nnnn2CCc2ccccc2)N2CCN(c3ccccc3)CC2)c1OC (centres undefined),-0.0474%
15,O=C(O)c1ccc2cc(-c3ccccc3)[nH]c2c1,-0.104%
16,Cc1cc(N(C)C)cc(C)[n+]1[O-],1.03%
17,CC(=O)Oc1ccc(NC(=O)Cc2ccccc2)c(C(=O)O)c1,0.179%
18,CCN(C[C@H]1N[C@@](Cc2ccccc2)(C(=O)OC)[C@H]2C(=O)N(C)C(=O)[C@@H]12)S(=O)(=O)c1ccccc1,-0.222%
19,Cn1c(=O)n(C)c2cc(S(=O)(=O)N3CCOCC3)ccc21,1.24%
20,Cc1ccc(NC2=NCC(=O)N2Cc2ccc3c(c2)OCO3)c(C)c1,0.52%
21,CC1(C)CC2(CC(C)(C)N1)OC(=O)N1CCc3ccccc3C12C (centres undefined),0.0279%
22,CCCN(C(=O)Cc1ccc(S(=O)(=O)N2CCOCC2)s1)c1c(N)n(Cc2ccccc2)c(=O)[nH]c1=O,-0.39%
23,CC(=O)Nc1cc2c(cc1NC(=O)Cn1nc(-c3ccccc3)ccc1=O)OCCO2,-0.351%
24,CCOc1ccccc1N(CC(=O)O)S(=O)(=O)c1ccc(C)cc1,0.686%
25,COc1ccc(/C=C2/CC/C(=C\c3ccc(OC)c(OC)c3OC)C2=O)c(OC)c1OC,0.948%

row,Structure (SMILES),"activity change, negative = inhibition"
1,COc1cc(NS(=O)(=O)c2ccc(NC(=O)c3ccc(C)o3)cc2)nc(OC)n1,0.178%
2,C[C@@H]1CN([C@H](C)CO)C(=O)c2cc(NC(=O)Cc3ccccc3)ccc2O[C@H]1CN(C)Cc1ccc(Oc2ccccc2)cc1,0.213%
3,CCOc1ccc(N2C(=O)CC(N(O)c3ccccc3)C2=O)cc1 (centres undefined),0.801%
4,CC1CN(Cc2c(O)ccc3c2oc(=O)c2ccccc23)CC(C)O1 (centres undefined),-0.481%
5,COc1cc2c(cc1OC)C1=C(C#N)COCN1CC2,-0.477%
6,CCNC(=S)NNC(=O)c1csc2c1CCC(C)C2 (centres undefined),0.337%
7,O=C(CN1C(=O)NC2(CCCC2)C1=O)Nc1nc(-c2ccccc2)cs1,-0.418%
8,CC1CCCC(NC(=O)COC(=O)c2ccc(N(C)C)cc2)C1C (centres undefined),0.088%
9,COc1ccc(C(=O)NCc2nnc(SCC(=O)N3CCc4ccccc43)o2)cc1OC,-0.675%
10,O=C(c1ccncc1)N1N=C(C2CCCCC2)CC1(O)C(F)(F)F (centres undefined),0.32%
11,CSc1nnnn1CCn1nnnc1SC,-0.14%
12,CS(=O)(=O)NC1c2cccc3cccc(c23)C1Sc1nncn1/N=C/c1ccco1 (centres undefined),0.4%
13,N#Cc1ccc(OCC(=O)N2CCN(S(=O)(=O)c3cccs3)CC2)cc1,0.818%
14,Cc1cc(C)n2nc(C(=O)N3CCCC(Nc4ccc(F)c(F)c4)C3)cc2n1 (centres undefined),0.457%
15,C=CCn1cnc2scc(-c3ccc(C)cc3)c2c1=O,0.314%
16,CCCCCNc1nc(-c2ccccc2)nc(-n2ccnc2)n1,-0.269%
17,CC(=O)C1=C(c2ccccc2)N(C(C)=O)n2c(C)nnc2S1,-0.262%
18,CC1=C(C(=O)OCC2CCCO2)C(c2ccccc2OC(C)C)C2=C(CC(c3ccco3)CC2=O)N1 (centres undefined),-0.466%
19,Cc1occc1-c1nnc(SCC(=O)Nc2ccccc2)n1C(C)c1ccccc1 (centres undefined),0.434%
20,CCN(Cc1nc(-c2ccccc2)no1)C(=O)c1ccco1,-0.489%
21,Cc1nnc(N2C(=O)C(=O)/C(=C(/O)c3ccc4c(c3)CC(C)O4)C2c2ccccc2F)s1 (centres undefined),0.641%
22,CCC(C(=O)NCCCc1ccccc1)c1ccccc1 (centres undefined),0.435%
23,COCCCNC(=O)C1CCN(C(=O)Nc2ccc(Cl)cc2)CC1,-0.45%
24,COC(=O)[C@]1(C)N[C@H](CN(C)S(=O)(=O)c2ccc(F)cc2)[C@@H]2C(=O)N(C)C(=O)[C@@H]21,-0.842%
